Screens from PubChem BioAssay.
Compounds with a hit are over-represented: about 19% of the library has one in this group of screens.
HT1080 IDH1KD tx – kills HT-1080 cells with IDH1 knockdown. HT-1080 IDH1 knockdown viability, ATP luminescence, 48 h. 360,000 tested, 2% active. AID 686971. Potency, µM (titrated, usually from 46.1 µM), for inactives: at the top dose activity, negative = toxicity, most hits filed as cytotoxic;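 also: potency is read from the fitted curve at half-maximal effect; 0% = DMSO wells and -100% = cell-free medium wells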
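Knockdown cells (IDH1KD HT-1080) received compounds 2 h after plating at 750 cells/well and were kept 48 h at 37 °C in 5% FBS RPMI. A CellTiter-Glo luminescence read gave % activity for curve fitting.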
TDP1 cell noCPT – qHTS for Inhibitors of human tyrosyl-DNA phosphodiesterase 1 (TDP1): qHTS in cells in absence of CPT; Potency, µM (top dose mostly 46.2 µM), inactives show at the highest dose activity change, negative = growth inhibition, most hits filed as inhibitors; DT40 Tdp1-/- hTDP1 cells, no CPT, ATP luminescence, 48 h; 420,000 tested, 15% active; also: potency is read from the fitted curve at half-maximal effect; nearly all actives have a fitted effect of over 55% in size
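Growth of hTDP1-complemented DT40 Tdp1-knockout cells is measured by ATP luminescence after at least 48 hr compound exposure at 37 °C, with DMSO substituting for the 20 nM CPT used in the parallel screen.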
TDP1 cell CPT – growth inhibition of DT40 Tdp1-/-;hTDP1 cells with camptothecin (screen for TDP1 inhibitors); AID 686979; 420,000 tested, 12% active; Potency, µM (highest dose often 46.2 µM), for inactives: at the highest dose activity change, negative = growth inhibition, hits mostly inhibitors; chicken DT40 Tdp1-/-;hTDP1 cells + 20 nM CPT, ATP luminescence, 48 h; also: potency is read from the fitted curve at half-maximal effect; nearly all actives have a fitted effect of over 55% in size
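Cell growth measured by CellTiter-Glo luminescence after a minimum 48 h, 37 C compound exposure with 20 nM CPT in Tdp1-knockout DT40 cells stably expressing hTDP1, seeded 400/well; qHTS titration format.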
HT1080-NT tox – kills 2HG-producing HT-1080-NT fibrosarcoma cells | HT-1080-NT fibrosarcoma viability, CellTiter-Glo ATP luminescence, 48 h | Potency, µM (titrated, usually from 46.1 µM), without a hit: top-dose activity, negative = less viability, actives largely listed as cytotoxic | 360,000 tested, 1.6% active | AID 686970;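 also: NT is the 2HG producing partner of a matched IDH1 knockdown line; potency is read from the fitted curve at half-maximal effect; 0% = DMSO-treated cells and -100% = media-only wells without cells; nearly all actives have a fitted effect of over 55% in size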
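Compounds were tested in concentration-response format on HT-1080-NT cells for 48 hours at 37 degrees C. Cell viability came from CellTiter-Glo luminescence; curves were classified by r2, response magnitude and activity.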
IL1B secr inh – blocks inflammasome-driven IL-1 beta release. THP-1 LPS/ATP IL-1B secretion, AlphaLISA, 16 h; hits give low values. activity change, % at 57.5 µM. 360,000 tested, 4.7% active; in the data active = activity change below about -50%; inconclusive = mostly about -30% to -49%
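Secreted IL-1B measured by AlphaLISA bead assay after 16 h compound exposure of THP-1 cells; compounds (final up to 57.5 uM) added 1 h before LPS (250 ng/mL) and ATP (1.25 mM) stimulation; lower signal means less secretion.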
Numbers without * were called inactive; [ ] = another dose, or the depositor's remark. Unless noted, calls follow the shape of the dose curve; as a rule, active = well fitted curve in the direction sought with a large enough effect; inconclusive = small, poorly fitted or top-dose-only effect, or another doubt; inactive = no such curve, though single readings can be large; an effect the other way counts as inactive or inconclusive. Unless noted, % is scaled to controls: 0 for no effect and ±100 for the full control effect.

Results for Cc1nn(Cc2ccccc2Cl)c(C)c1C(=O)OCC(=O)N1CC(C)OC(C)C1 (centres undefined) ?
HT1080 IDH1KD tx: 1%; TDP1 cell noCPT: -26%; TDP1 cell CPT: -20%; HT1080-NT tox: -1%; IL1B secr inh: 13

What do the screens show for `Cc1ccccc1OCCN=Cc1c(O)n(C)c(=O)n(C)c1=O`?
HT1080 IDH1KD tx: -17%; TDP1 cell noCPT: 21µM*; TDP1 cell CPT: inconclusive; HT1080-NT tox: 2%; IL1B secr inh: 26

Results for Oc1ccc2c3c1O[C@H]1c4c(c5ccccc5n4Cc4ccccc4)C[C@@]4(O)C(C2)N(CC2CC2)CC[C@]314 ?
TDP1 cell noCPT: 3.7µM*; TDP1 cell CPT: 5.2µM*

What do the screens show for `COc1ccc(CCNCc2ccsc2)cc1OC`?
HT1080 IDH1KD tx: 10%; TDP1 cell noCPT: 9%; TDP1 cell CPT: 4%; HT1080-NT tox: 5%; IL1B secr inh: 6

How did C=CCSc1nc2c(c(-c3ccsc3)c1C#N)CN(C)CC2 do in these assays?
HT1080 IDH1KD tx: -10%; TDP1 cell noCPT: 18µM*; TDP1 cell CPT: inconclusive; HT1080-NT tox: -9%; IL1B secr inh: -11

What do the screens show for `C[N+]1(C)[C@@H]2CC[C@H]1CC(OC(=O)C(c1ccccc1)c1ccccc1)C2` (some centres undefined)?
HT1080 IDH1KD tx: 5%; TDP1 cell noCPT: inconclusive; TDP1 cell CPT: inconclusive; HT1080-NT tox: 4%; IL1B secr inh: 2

What do the screens show for `C=CCn1c(O)c(C(C)=Nc2ccc(N(C)C)cc2)c(=O)[nH]c1=O`?
HT1080 IDH1KD tx: -19%; TDP1 cell noCPT: inconclusive; TDP1 cell CPT: inconclusive; HT1080-NT tox: -4%; IL1B secr inh: 4

Results for Cc1ccc(Cn2cc(C=O)c(-c3ccc(C)cc3)n2)cc1 ?
HT1080 IDH1KD tx: 1%; TDP1 cell noCPT: inconclusive; TDP1 cell CPT: inconclusive; HT1080-NT tox: 7%; IL1B secr inh: -58*

How did CC(C)c1ccc(C(O)P(=O)(OCc2ccccc2)c2ccc(N(C)C)cc2)cc1 (centres undefined) do in these assays?
HT1080 IDH1KD tx: -2%; TDP1 cell noCPT: 26µM*; TDP1 cell CPT: inconclusive; HT1080-NT tox: -5%; IL1B secr inh: inconclusive

How did COC(=O)C1=C(c2ccc(OCc3ccccc3)cc2)C[C@@H]2CC[C@H]1N2C(=O)NCCc1ccc(F)cc1 do in these assays?
HT1080 IDH1KD tx: inconclusive; TDP1 cell noCPT: inconclusive; TDP1 cell CPT: 21µM*; HT1080-NT tox: -20%; IL1B secr inh: 0

What do the screens show for `CCn1c(CN2CCN(C)CC2)nc2ccccc21`?
TDP1 cell noCPT: -2%; TDP1 cell CPT: -2%

How did NC(Cc1cc(O)c(O)cc1O)C(=O)O (centres undefined) do in these assays?
TDP1 cell noCPT: 6.3µM*; TDP1 cell CPT: 5µM*

What do the screens show for `Cc1ccc(-n2c(O)c(/C=N/c3ncc(Br)cc3Br)c(=O)[nH]c2=O)cc1`?
HT1080 IDH1KD tx: 11%; TDP1 cell noCPT: 9.2µM*; TDP1 cell CPT: inconclusive; HT1080-NT tox: 11%; IL1B secr inh: 6

How did CC(C)CCCC(C)C1CCC2C3C(=O)C=C4CC(O)CC[C@@]4(C)C3CC[C@@]12C (some centres undefined) do in these assays?
TDP1 cell noCPT: -28%; TDP1 cell CPT: -14%

What do the screens show for `O=C(NCc1ccc2c(c1)CCN2C(=O)c1ccccc1)Nc1cccc(C(F)(F)F)c1`?
TDP1 cell noCPT: inconclusive; TDP1 cell CPT: 15µM*

Results for CNC(=O)Oc1ccc2c(c1)C1(C)CCN(C)C1N2C (centres undefined) ?
TDP1 cell noCPT: 30µM*; TDP1 cell CPT: 24µM*

What do the screens show for `CCN(CC)S(=O)(=O)c1ccc(NN=C(C#N)C#N)cc1`?
HT1080 IDH1KD tx: -27%; TDP1 cell noCPT: inconclusive; TDP1 cell CPT: inconclusive; HT1080-NT tox: -24%; IL1B secr inh: -81*

How did CN(Cc1c[nH]c2ccccc12)C1CCCCC1 do in these assays?
HT1080 IDH1KD tx: -1%; TDP1 cell noCPT: 1.2µM*; TDP1 cell CPT: 0.41µM*; HT1080-NT tox: 8%; IL1B secr inh: -10

How did CC(C)(N)Cc1ccc(Cl)cc1 do in these assays?
TDP1 cell noCPT: -27%; TDP1 cell CPT: inconclusive

How did O=C(c1csnn1)N1CCC[C@@]2(CCN(Cc3ccncc3)C2)C1 do in these assays?
TDP1 cell noCPT: -12%; TDP1 cell CPT: -4%

What do the screens show for `O=C1/C(=C/c2ccc(N(CCCl)CCCl)cc2)Cc2ccccc21`?
TDP1 cell noCPT: 7.9µM*; TDP1 cell CPT: 4.5µM*

Results for C[C@]12CC[C@H]3[C@@H](CCC4=C(Cl)C(=O)CC[C@@]43C)[C@@H]1CC[C@@H]2O ?
TDP1 cell noCPT: inconclusive; TDP1 cell CPT: -8%

Results for C[C@@H]1CN([C@H](C)CO)S(=O)(=O)c2ccc(C#Cc3cccc(F)c3)cc2O[C@@H]1CN(C)C(=O)CN1CCOCC1 ?
HT1080 IDH1KD tx: -14%; TDP1 cell noCPT: 18µM*; TDP1 cell CPT: inconclusive; HT1080-NT tox: -8%; IL1B secr inh: inconclusive

How did Cc1cccc(NC(=O)C2CCCN(S(=O)(=O)c3ccc4c(c3)oc(=O)n4C)C2)c1 (centres undefined) do in these assays?
HT1080 IDH1KD tx: -14%; TDP1 cell noCPT: inconclusive; TDP1 cell CPT: inconclusive; HT1080-NT tox: 16%; IL1B secr inh: -7

What do the screens show for `C=CCn1c(O)c(C(C)=NCCN2CCOCC2)c(=O)[nH]c1=O`?
HT1080 IDH1KD tx: 15%; TDP1 cell noCPT: -1%; TDP1 cell CPT: -8%; HT1080-NT tox: 2%; IL1B secr inh: 8

Results for Cc1cccc(Cn2cccc(C(=O)Nc3nnc(C)s3)c2=O)c1 ?
TDP1 cell noCPT: -22%; TDP1 cell CPT: -19%

What do the screens show for `COc1cc(C2c3cc4c(cc3C(O)C3COC(=O)C23)OCO4)cc(OC)c1O` (centres undefined)?
TDP1 cell noCPT: 0.21µM*; TDP1 cell CPT: 0.26µM*
